Assay outcomes deposited in PubChem BioAssay by several laboratories.
Compounds with a hit are over-represented: about 22% of the library has one in this group of screens.
CYP2C19 inh: blocks human cytochrome P450 2C19 | hit rate 21% among 96,000 | inhibition, % at 5 µM | P33261 | AID 778 | CYP2C19 Supersomes, luciferin-H EGE luminescence, 30 min;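 active = CYP2C19 inhibition above a set limit at 5 µM in the primary screen, cut at about 50% in these data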
Target sequence (P33261 whole entry, looked up): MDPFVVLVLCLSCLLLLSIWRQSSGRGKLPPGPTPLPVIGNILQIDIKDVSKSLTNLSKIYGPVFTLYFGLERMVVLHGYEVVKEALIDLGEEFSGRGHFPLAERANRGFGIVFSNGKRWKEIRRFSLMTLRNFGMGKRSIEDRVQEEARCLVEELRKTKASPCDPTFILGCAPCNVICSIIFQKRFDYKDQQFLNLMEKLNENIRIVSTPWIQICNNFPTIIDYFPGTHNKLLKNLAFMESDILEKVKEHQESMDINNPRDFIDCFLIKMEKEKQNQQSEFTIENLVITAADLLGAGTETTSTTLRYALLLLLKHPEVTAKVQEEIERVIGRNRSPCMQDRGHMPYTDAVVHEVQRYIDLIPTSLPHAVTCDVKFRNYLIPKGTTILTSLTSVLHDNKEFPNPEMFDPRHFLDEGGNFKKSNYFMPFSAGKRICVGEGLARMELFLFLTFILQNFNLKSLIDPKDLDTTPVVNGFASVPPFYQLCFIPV
F-actin modifier: alters cytoskeleton assembly in HUVEC cells; HUVEC TNFa F-actin phalloidin imaging, high content; AID 836; inhibition, % at 2 µM; hit rate 0.18% among 91,000;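 active = inhibition above the batch mean plus 3 SD and confirmed as a hit by visual image inspection, cut at about 30% in these data, passing the limit was not always enough; inconclusive = above the inhibition threshold but rejected on visual inspection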
CYP2C9 inh: blocks human cytochrome P450 2C9 | P11712 | CYP2C9 Supersomes, luciferin-H conversion, luminescence | inhibition, % at 5 µM | hit rate 20% among 96,000;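 active = blocking of liver enzyme CYP2C9 beyond about 50% at 5 µM, limit read from the data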
CYP2C19 activ: cytochrome P450 2C19 (human) activation; P33261; AID 1025; 96,000 tested, under 10 active; activation factor at 5 µM; recombinant CYP2C19, luciferin-H EGE luminescence; active compounds read high; 0 = fully inhibited enzyme, 1 = untreated enzyme;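 active = activation factor of at least 2 at 5 µM in the primary screen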
E-sel TNF inh: TNF alpha driven E-selectin expression inhibition | HUVEC TNFa-induced E-selectin immunofluorescence, high content | inhibition, % at 2 µM | hit rate 0.71% among 120,000 | AID 1246;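 active = inhibition above the batch mean plus 3 SD, and confirmed as a hit on visual image review, cut at about 43% in these data; inconclusive = passes the inhibition cutoff but fails visual image review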
CYP2C9 activ: activators of human CYP2C9 | recombinant CYP2C9, luciferin-H conversion, luminescence; active compounds read high; factor 1 = untreated enzyme, 0 = blocked | activation factor at 5 µM | hit rate 1.4% among 96,000;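 active = activation factor of 2 or more for CYP2C9 at a 5 µM dose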
A number is an active result; i = inactive; ? = inconclusive; nt = no result given.

SMILES	CYP2C19 inh	F-actin modifier	CYP2C9 inh	CYP2C19 activ	E-sel TNF inh	CYP2C9 activ
CCOc1ccccc1NC(=O)N1CCCC(c2nc3c(nnn3Cc3ccc(C)cc3)c(=O)[nH]2)C1 (stereo not given)	i	i	i	i	nt	i
COC(=O)CN(C#N)c1nc(SC)nc(N(C)C)n1	56	i	i	i	i	i
COc1cc2c(cc1OC)C(C)N(C(C)=O)CC2 (stereo not given)	nt	i	nt	nt	i	nt
CC(=O)CSc1nc2ccc(Nc3nc(N4CCOCC4)nc(N4CCOCC4)n3)cc2s1	75	nt	55	i	i	i
Cc1csc(NC(=O)C2CCN(C(=O)CSc3nnc(C)n3Cc3ccccc3)CC2)n1	i	i	i	i	i	i
CC1CCN(S(=O)(=O)Cc2ccccc2Cl)CC1	96	i	i	i	nt	3.4
CCOC(=O)C(Oc1ccc2c(-c3ccccc3)cc(=O)oc2c1C)c1ccccc1 (stereo not given)	nt	nt	nt	nt	i	nt
Cc1ccc(O)c(CNc2cccc3cccnc23)c1	nt	nt	nt	nt	i	nt
O=c1c2ccccc2sn1-c1ccccc1	i	i	75	i	i	i
CN(C)S(=O)(=O)c1ccc(C(=O)Nc2nnc(SCc3cccc(F)c3)s2)cc1	nt	nt	nt	nt	i	nt
COc1cc2c(cc1OC)C(c1ccc(-c3ccc(Cl)cc3Cl)o1)=NCC2	i	i	56.3	i	i	i
Clc1ccc2nc(-c3ccc(Br)s3)cn2c1	i	i	i	i	nt	i
Fc1ccc(OCc2nn3cnnc3s2)cc1	79	nt	i	i	i	i
O=c1c2ccccc2[nH]c(=S)n1CCCN1CCOCC1	60	i	i	i	nt	i
C=CCn1c(N)c(C(=O)NCc2ccco2)sc1=S	60	i	64	i	i	i
Cc1cccc(N2CCN(C(c3ccccc3)c3nnnn3C(C)(C)C)CC2)c1C (stereo not given)	nt	i	nt	nt	i	nt
O=C(CCCn1c(=S)[nH]c2ccc(Br)cc2c1=O)N1CCN(c2ccccn2)CC1	70	i	55	i	nt	i
O=C(O)c1nn(CC(=O)N(C2CCCCC2)C2CCCCC2)c(=O)c2ccccc12	nt	nt	nt	nt	i	nt
CCOc1ccc(N(CC(=O)Nc2ccc(OC)cc2)S(C)(=O)=O)cc1	i	i	i	i	i	i
CCOCCCn1c(-c2ccc(Cl)cc2)n[nH]c1=S	84	i	51	i	i	i
CCOC(=O)N1CCN(C(=O)c2cccc(NS(=O)(=O)c3ccc(F)c(F)c3)c2)CC1	nt	nt	nt	nt	i	nt
COc1ccc(NC(=O)C(C)SCc2ccccc2)cc1OC (stereo not given)	nt	nt	nt	nt	i	nt
CCOC(=O)C1=C(c2ccccc2)OC(N)=C(C#N)C1c1ccncc1 (stereo not given)	nt	nt	nt	nt	i	nt
CC(=O)Cc1nsc(NC(=O)c2ccc(COc3ccccc3)o2)n1	i	i	56.9	i	nt	i
CNc1ncc(C(=O)c2ccc(Cl)c(Cl)c2)s1	52.7	i	i	i	i	i
SMILES	CYP2C19 inh	F-actin modifier	CYP2C9 inh	CYP2C19 activ	E-sel TNF inh	CYP2C9 activ
Fc1ccccc1CSc1nc2ncccc2[nH]1	66.1	i	i	i	i	i
O=C(NCc1cccnc1)NC1(C(F)(F)F)Oc2ccccc2O1	90.4	i	i	i	nt	i
Cc1[nH]n(-c2ccc([N+](=O)[O-])cc2)c(=O)c1C=NCCN1CCN(C(=O)c2ccccc2)CC1	59	nt	65	i	i	i
CC1Cc2ccccc2N1C(=O)CSc1ncc(-c2ccc(F)cc2)n1C (stereo not given)	nt	nt	nt	nt	i	nt
CCOC(=O)c1sc(NC(=O)Cc2c(F)cccc2Cl)nc1C	nt	nt	nt	nt	i	nt
Nc1nc2n(n1)C(c1cccs1)CC(c1ccc(Br)cc1)N2 (stereo not given)	65.9	i	i	i	nt	i
Cc1sc2ncnc(SCC(=O)N3CCC(c4noc5ccc(F)cc45)CC3)c2c1C	65	i	79	i	i	i
O=C(CSc1nc2ccccc2o1)Nc1cc(C(F)(F)F)ccc1N1CCOCC1	i	i	i	i	i	i
CCN=C(NCC)SC1CC(=O)N(c2ccc(OC)cc2)C1=O (stereo not given)	70	i	i	i	i	i
Cc1nc2c(-c3ccc(F)cc3)c(C)nn2c(C)c1CCC(=O)N1CCC(Cc2ccccc2)CC1	i	i	51.3	i	nt	i
CCn1c(C(C)NC(=O)c2ccc(OC)c(OC)c2)nc2ccccc21 (stereo not given)	i	i	i	i	nt	i
COc1ccc(Cl)cc1N=Cc1c(O)cc(C)oc1=O	nt	i	nt	nt	i	nt
COc1ccc(OCc2nn3c(Cn4cnc5ccccc54)nnc3s2)cc1	i	i	i	i	nt	i
COc1ccccc1N1CCN(S(=O)(=O)c2ccccc2)CC1	92	i	86	i	i	i
